Assay results taken from PubChem BioAssay (Tox21).
Inconclusive results are not listed. The source made the active and inactive calls. Unless noted, calls follow the shape of the full dose curve.

What was measured:
[1] = Nuclear factor erythroid 2-related factor 2/antioxidant responsive element (Nrf2/ARE) small molecule agonists: qHTS cell viability counter screen in human keratinocytes (AID 1919968; active = well fitted curve in the direction sought with a large enough effect in the repeat runs; an effect the other way counts as inactive or inconclusive; also: nearly all actives have a fitted effect of over 55% in size)
Summary of the method: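 In human HaCaT keratinocytes stably expressing an ARE-driven luciferase, compound exposure lasted 23 h at 37 C under 5% CO2. Viable cells are quantified with a protease-based fluorogenic reagent (CellTiter-Fluor) read 1 h after addition.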

[2] = molecular target: Gonadotropin-releasing hormone receptor (Homo sapiens) (UniProt P30968); test: Human gonadotropin-releasing hormone receptor (GnRHR) small molecule agonists, calcium flux assay in GnRHR-HEK293 cells (AID 1920063); also: nearly all actives have a fitted effect of over 35% in size
Summary of the method: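 Intracellular calcium rise is the read-out: engineered human GnRHR HEK293 cells, dye-loaded, are exposed to DMSO-dissolved compounds and fluorescence at Ex/Em 480/540 is tracked for 3 min.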

[3] = molecular target: KiSS-1 receptor (Homo sapiens) (UniProt Q969F8); test: Human kisspeptin (KISS1R) small molecule agonists, calcium flux assay in KISS1R-HEK293 cells (AID 1920064; active = well fitted curve in the direction sought with a large enough effect in the repeat runs; an effect the other way counts as inactive or inconclusive)
Summary of the method: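 Concentration-response testing used 15 concentrations in triplicate on human KISS1R-expressing HEK293 cells. Calcium-dependent fluorescence (Ex/Em 480/540) was followed kinetically for 3 min after compound transfer.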

[4] = G protein-coupled receptor (GPCR) small molecule agonists, calcium flux assay: HEK293 wild type cell line counter screen (AID 1920065)
Summary of the method: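 Fluorescence intensity signals activation. After overnight (18 h) culture and a 1 h calcium dye load at 37 C, compounds are added by pin tool and the plate read at 480/540 nm for 3 min in 1 s steps.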

[5] = p53 small molecule agonists, cell-based qHTS assay with rat liver microsomes (AID 1963578)
Summary of the method: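 Fluorescence from a beta-lactamase reporter under a p53 response element was measured after cells had been incubated 16 h at 37 C with test compound and rat liver microsomes plus NADPH (0.5 mg/mL final each).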

[6] = p53 small molecule agonists, cell-based qHTS assay with human liver microsomes: qHTS cell viability counter screen (AID 1963579); also: nearly all actives have a fitted effect of over 45% in size
Summary of the method: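 Seed p53RE-bla cells at 4,000 per well; incubate 5 h at 37 C; add compound, human liver microsomes and NADPH; incubate 16 h at 37 C; add CellTiter-Glo; after 30 min at room temperature, read luminescence.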

[7] = p53 small molecule agonists, cell-based qHTS assay with rat liver microsomes: qHTS cell viability counter screen (AID 1963580); also: nearly all actives have a fitted effect of over 45% in size
Summary of the method: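 Cytotoxicity counter screen: intracellular ATP measured by CellTiter-Glo luminescence in the same wells as the beta-lactamase reporter read, on HCT-116 p53RE-bla cells exposed 16 h at 37 C to compounds with rat liver microsomes and NADPH, each 0.5 mg/mL final.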

[8] = p53 small molecule agonists, cell-based qHTS assay: qHTS cell viability counter screen (AID 1963581); also: nearly all actives have a fitted effect of over 45% in size
Summary of the method: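 Luminescence from CellTiter-Glo, reflecting ATP content, serves as the cytotoxicity measure; it is taken after the 2 h reporter substrate step in HCT-116 p53RE-bla cells dosed for 16 h at 37 C.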

[9] = p53 small molecule agonists, cell-based qHTS assay (AID 1963582; active = well fitted activation curve with a large enough effect in the signal ratio in the repeat runs, not every such curve was filed as active; the % refers to the signal ratio)
Summary of the method: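 After plating, p53RE-bla cells sat 5 h in the incubator; compounds or DMSO vehicle were pinned in; a 16 h incubation at 37 C followed; FRET substrate was added and, 2 h later at RT, fluorescence was measured.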

[10] = molecular target: 5-hydroxytryptamine receptor 2A (Homo sapiens) (UniProt P28223); test: 5-hydroxytryptamine receptor 2A (HTR2A) small molecule antagonists, cell-based qHTS assay (AID 1963586); also: nearly all actives have a fitted effect of over 45% in size; also: potency is read from the fitted curve at half-maximal effect
Summary of the method: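 CHO cells stably expressing human HTR2A were plated for 18 h at 37 C, then loaded with calcium dye for 1 h. Compounds were preincubated 5 min at room temperature before DOI (4 nM solution) was added. Kinetic fluorescence was read for 3 min.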

[11] = molecular target: Muscarinic acetylcholine receptor M1 (Homo sapiens) (UniProt P11229); test: Cholinergic receptor muscarinic 1 (CHRM1) small molecule antagonists, cell-based qHTS assay (AID 1963588); also: nearly all actives have a fitted effect of over 40% in size
Summary of the method: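 Compounds were tested at 15 concentrations in three independent runs. Dye-loaded CHRM1-CHO cells were exposed 5 min at room temperature before stimulation by acetylcholine added at 50nM. Intracellular calcium was read kinetically on FDSS for 3 min.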

[12] = molecular target: Muscarinic acetylcholine receptor M1 (Homo sapiens) (UniProt P11229); test: Cholinergic receptor muscarinic 1 (CHRM1) small molecule agonists, cell-based qHTS assay (AID 1963589); also: nearly all actives have a fitted effect of over 35% in size
Summary of the method: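 Fluorescent calcium dye reports M1 activation in stably transfected CHO cells. Compounds, 15 concentrations, added after 1 h dye loading at 37 C; kinetic reading at 1 sec intervals.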

[13] = cAMP Responsive Elements (CRE) small molecule agonists, cell-based qHTS assay (AID 1963590)
Summary of the method: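 Compound exposure lasted 3 h at 37 C/5% CO2 in CRE-bla HEK 293T cells grown in assay medium with 10% dialyzed FBS and 25 mM HEPES. Reporter signal came from LiveBLAzer B/G FRET substrate, 2 h, room temperature.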

[14] = cAMP Responsive Elements (CRE) small molecule antagonists, cell-based qHTS assay (AID 1963591; active = well fitted inhibition curve with a large enough effect in the signal ratio in the repeat runs, not every such curve was filed as active; the % refers to the signal ratio)
Summary of the method: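 Stimulation used NKH477 at a final 0.25 uM for 3 h in compound-treated CRE-bla HEK293T cells, seeded 18 h beforehand. Reporter activity was measured with LiveBLAzer B/G FRET substrate after 2 h at room temperature.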

[15] = molecular target: Beta-2 adrenergic receptor (Homo sapiens) (UniProt P07550); test: Adrenergic beta2 receptor (ADRB2) small molecule antagonists, cell-based qHTS assay (AID 1963592); also: series mostly up to about 92 µM; nearly all actives have a fitted effect of over 50% in size
Summary of the method: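 Assay format: CHO-ADRB2 cells, 18-20hr seeding at 37C/5% CO2, then compound plus 1nM isoproterenol agonist mix for 0.5hr RT. Homogeneous time-resolved fluorescence cAMP detection after 1hr, expressed as 665/615 nm ratio.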

[16] = molecular target: D(2) dopamine receptor (Homo sapiens) (UniProt P14416); test: Dopamine D2 receptor (DRD2) small molecule agonists, cell-based qHTS assay (AID 1963594); also: nearly all actives have a fitted effect of over 35% in size
Summary of the method: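 HEK293 cells stably expressing human DRD2, pre-treated with PDE inhibitor Ro20-1724 (0.1 mM final) and compound 10 min at room temperature, then stimulated with NKH477 (200nM […]) for 30 min. cAMP read by HTRF (665/620 nm).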

[17] = molecular target: D(2) dopamine receptor (Homo sapiens) (UniProt P14416); test: Dopamine D2 receptor (DRD2) small molecule antagonists, cell-based qHTS assay (AID 1963595; active = well fitted inhibition curve with a large enough effect in the signal ratio in the repeat runs, with a control signal flat; the % refers to the signal ratio)
Summary of the method: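 Stable D2 receptor HEK293 line, 24 h after seeding. Compound preincubated 10 min, then quinpirole (12 nM) with forskolin analogue NKH477 (200 nM), 30 min, room temperature. Detection by time-resolved FRET of cAMP.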

[18] = molecular target: 5-hydroxytryptamine receptor 2A (Homo sapiens) (UniProt P28223); test: 5-hydroxytryptamine receptor 2A (HTR2A) small molecule agonists, cell-based qHTS assay (AID 1963587); also: nearly all actives have a fitted effect of over 30% in size
Summary of the method: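 CHO cells stably expressing human HTR2A, plated 18 h, loaded with calcium dye 1 h at 37 C. Agonist mode: compounds added and intracellular calcium fluorescence recorded kinetically for 2 min at 1 sec intervals.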

[19] = molecular target: Beta-2 adrenergic receptor (Homo sapiens) (UniProt P07550); test: Adrenergic beta2 receptor (ADRB2) small molecule agonists, cell-based qHTS assay (AID 1963593);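 also: CHO cells stably overexpressing human ADRB2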
Summary of the method: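 CHO cells stably over-expressing ADRB2 were plated overnight at 37C, then dosed with compounds plus a stimulation mix containing 100uM IBMX and 25uM Ro-20-1724 for 0.5hr at room temperature. cAMP was measured by HTRF competition, 1hr.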

Measured: Potency

Chain of KiSS-1 receptor (Homo sapiens) (Q969F8 whole entry, looked up): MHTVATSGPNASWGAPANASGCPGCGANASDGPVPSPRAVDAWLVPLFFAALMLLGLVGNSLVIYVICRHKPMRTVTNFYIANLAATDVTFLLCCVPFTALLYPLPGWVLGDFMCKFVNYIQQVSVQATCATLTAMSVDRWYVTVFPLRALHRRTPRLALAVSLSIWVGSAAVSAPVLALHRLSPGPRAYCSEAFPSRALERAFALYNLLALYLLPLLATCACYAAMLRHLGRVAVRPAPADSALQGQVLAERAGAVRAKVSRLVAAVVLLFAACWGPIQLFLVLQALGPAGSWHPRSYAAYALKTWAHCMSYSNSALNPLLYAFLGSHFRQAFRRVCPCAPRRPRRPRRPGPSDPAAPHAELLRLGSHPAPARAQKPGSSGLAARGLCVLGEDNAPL
Chain of 5-hydroxytryptamine receptor 2A (Homo sapiens) (P28223 whole entry, looked up): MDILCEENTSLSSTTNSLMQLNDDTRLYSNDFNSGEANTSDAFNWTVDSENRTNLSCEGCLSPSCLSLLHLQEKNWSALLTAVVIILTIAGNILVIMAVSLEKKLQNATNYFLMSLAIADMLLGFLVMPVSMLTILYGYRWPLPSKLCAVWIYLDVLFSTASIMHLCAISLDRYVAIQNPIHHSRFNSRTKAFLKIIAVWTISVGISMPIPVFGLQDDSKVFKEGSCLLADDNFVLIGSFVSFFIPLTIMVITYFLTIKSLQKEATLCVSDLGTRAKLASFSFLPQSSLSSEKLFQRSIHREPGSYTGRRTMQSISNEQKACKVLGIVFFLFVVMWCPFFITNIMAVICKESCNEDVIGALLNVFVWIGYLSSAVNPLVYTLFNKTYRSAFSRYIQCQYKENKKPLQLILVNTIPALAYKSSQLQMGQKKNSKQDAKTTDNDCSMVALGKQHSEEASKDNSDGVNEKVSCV
Chain of Muscarinic acetylcholine receptor M1 (Homo sapiens) (P11229 whole entry, looked up): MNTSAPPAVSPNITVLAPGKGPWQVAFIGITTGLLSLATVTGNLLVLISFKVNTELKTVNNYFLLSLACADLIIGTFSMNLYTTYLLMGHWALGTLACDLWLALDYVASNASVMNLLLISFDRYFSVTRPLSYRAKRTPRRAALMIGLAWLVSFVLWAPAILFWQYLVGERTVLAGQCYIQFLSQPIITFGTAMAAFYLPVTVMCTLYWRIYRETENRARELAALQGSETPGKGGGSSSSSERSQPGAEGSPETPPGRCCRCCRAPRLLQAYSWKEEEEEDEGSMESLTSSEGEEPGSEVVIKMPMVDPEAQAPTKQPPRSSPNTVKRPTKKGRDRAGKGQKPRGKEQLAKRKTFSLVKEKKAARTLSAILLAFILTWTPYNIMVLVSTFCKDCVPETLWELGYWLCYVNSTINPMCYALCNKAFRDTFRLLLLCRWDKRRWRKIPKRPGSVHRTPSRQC
Chain of Beta-2 adrenergic receptor (Homo sapiens) (P07550 whole entry, looked up): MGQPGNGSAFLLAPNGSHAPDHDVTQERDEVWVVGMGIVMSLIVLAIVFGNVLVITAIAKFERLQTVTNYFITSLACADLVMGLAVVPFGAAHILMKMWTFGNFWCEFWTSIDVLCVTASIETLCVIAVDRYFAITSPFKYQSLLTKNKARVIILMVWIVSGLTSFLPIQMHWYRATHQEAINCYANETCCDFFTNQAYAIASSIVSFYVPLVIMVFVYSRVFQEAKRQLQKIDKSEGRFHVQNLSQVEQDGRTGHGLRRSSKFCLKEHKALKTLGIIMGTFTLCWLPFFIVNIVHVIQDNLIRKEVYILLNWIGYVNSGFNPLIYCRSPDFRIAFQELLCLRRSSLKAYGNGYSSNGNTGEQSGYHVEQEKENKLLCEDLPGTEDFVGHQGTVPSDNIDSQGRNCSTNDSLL
Chain of Gonadotropin-releasing hormone receptor (Homo sapiens) (P30968 whole entry, looked up): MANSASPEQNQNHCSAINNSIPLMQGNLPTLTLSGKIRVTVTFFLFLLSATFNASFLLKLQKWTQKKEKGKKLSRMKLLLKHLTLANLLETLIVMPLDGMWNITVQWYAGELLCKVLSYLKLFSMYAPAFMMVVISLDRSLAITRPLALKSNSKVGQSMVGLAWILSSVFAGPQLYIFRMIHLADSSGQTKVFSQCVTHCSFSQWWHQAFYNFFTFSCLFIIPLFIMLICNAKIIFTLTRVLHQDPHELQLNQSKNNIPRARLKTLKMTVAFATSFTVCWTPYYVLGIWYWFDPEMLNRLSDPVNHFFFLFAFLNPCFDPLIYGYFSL
Chain of D(2) dopamine receptor (Homo sapiens) (P14416 whole entry, looked up): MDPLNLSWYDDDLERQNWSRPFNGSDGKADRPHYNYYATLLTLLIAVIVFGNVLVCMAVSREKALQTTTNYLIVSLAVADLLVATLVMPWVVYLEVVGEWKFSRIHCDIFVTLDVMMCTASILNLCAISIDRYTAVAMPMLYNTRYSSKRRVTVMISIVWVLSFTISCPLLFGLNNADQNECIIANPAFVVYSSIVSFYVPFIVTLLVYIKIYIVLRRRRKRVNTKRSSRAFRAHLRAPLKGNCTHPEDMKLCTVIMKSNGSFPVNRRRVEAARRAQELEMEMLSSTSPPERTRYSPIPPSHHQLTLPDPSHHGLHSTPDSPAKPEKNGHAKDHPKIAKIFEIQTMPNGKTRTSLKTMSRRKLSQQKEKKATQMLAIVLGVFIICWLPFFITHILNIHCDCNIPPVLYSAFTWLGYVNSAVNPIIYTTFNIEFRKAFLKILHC

O=[N+]([O-])c1cccc(C(F)(F)F)c1
inactive: [1] | [2] | [3] | [4] | [5] | [6] | [7] | [8] | [9] | [10] | [11] | [12] | [13] | [14] | [15] | [16] | [17]

C[Si](Cl)(c1ccccc1)c1ccccc1
inactive: [1] | [2] | [3] | [4] | [5] | [6] | [7] | [8] | [9] | [10] | [11] | [12] | [13] | [15] | [16] | [17]

C#CCN(C)CCCOc1ccc(Cl)cc1Cl
active: [10] 16.3 µM
inactive: [1] | [2] | [3] | [4] | [5] | [6] | [7] | [8] | [9] | [18] | [12] | [13] | [14] | [15] | [19]

Oc1ccccc1-c1nnco1
inactive: [1] | [2] | [3] | [4] | [5] | [6] | [7] | [8] | [9] | [10] | [18] | [11] | [14] | [15] | [16] | [17]

CCC(Cl)CCC(Cl)C(Cl)CC(Cl)C(Cl)C(Cl)CCl (stereo not given)
inactive: [1] | [2] | [3] | [4] | [5] | [6] | [8] | [9] | [10] | [18] | [11] | [12] | [13] | [14] | [15] | [16] | [17]

CC1(C)C(=O)N(Br)C(=O)N1Br
inactive: [1] | [2] | [3] | [4] | [5] | [6] | [7] | [8] | [9] | [18] | [11] | [12] | [13] | [14] | [15] | [19] | [16] | [17]
